Beta cell apopt – blocks beta cell apoptosis | INS-1E cytokine-induced death, ATP luminescence, 48 h; percent of positive-control rescue, neutral wells zero | protection from apoptosis, % (no concentration beside the values) | 0.8% of 300,000 active | AID 435005;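 active = Every replicate reaches about 75%, or at least half do and their mean reaches it too, limit read from the data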;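 note: 0% = cytokine-treated negative control wells and 100% = positive control rescue; higher means more ATP so stronger rescue from cytokine killing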
Mdm2-MdmX inh – human Mdm2/MdmX binding inhibition | 3% of 330,000 active | inhibition, % at 8 µM | SaOS-2 split-luciferase Mdm2/MdmX complementation, luminescence | O15151+Q00987;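 active = inhibition of at least 50% at 8 µM in the primary screen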
Target sequence (O15151 whole entry, looked up): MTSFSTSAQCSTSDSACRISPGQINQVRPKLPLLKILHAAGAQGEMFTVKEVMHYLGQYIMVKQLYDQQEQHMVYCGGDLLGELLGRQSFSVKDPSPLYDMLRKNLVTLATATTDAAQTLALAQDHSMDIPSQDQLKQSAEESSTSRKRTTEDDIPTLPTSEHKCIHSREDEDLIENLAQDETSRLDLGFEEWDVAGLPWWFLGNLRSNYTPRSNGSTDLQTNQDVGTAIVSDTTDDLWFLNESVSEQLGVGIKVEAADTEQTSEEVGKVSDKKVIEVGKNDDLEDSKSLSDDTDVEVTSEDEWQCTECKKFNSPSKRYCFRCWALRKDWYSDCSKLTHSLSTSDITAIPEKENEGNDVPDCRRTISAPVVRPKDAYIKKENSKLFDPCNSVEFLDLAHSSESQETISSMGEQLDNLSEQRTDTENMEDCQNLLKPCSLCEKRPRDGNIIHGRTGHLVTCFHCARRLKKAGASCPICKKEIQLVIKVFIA
Target sequence (Q00987 whole entry, looked up): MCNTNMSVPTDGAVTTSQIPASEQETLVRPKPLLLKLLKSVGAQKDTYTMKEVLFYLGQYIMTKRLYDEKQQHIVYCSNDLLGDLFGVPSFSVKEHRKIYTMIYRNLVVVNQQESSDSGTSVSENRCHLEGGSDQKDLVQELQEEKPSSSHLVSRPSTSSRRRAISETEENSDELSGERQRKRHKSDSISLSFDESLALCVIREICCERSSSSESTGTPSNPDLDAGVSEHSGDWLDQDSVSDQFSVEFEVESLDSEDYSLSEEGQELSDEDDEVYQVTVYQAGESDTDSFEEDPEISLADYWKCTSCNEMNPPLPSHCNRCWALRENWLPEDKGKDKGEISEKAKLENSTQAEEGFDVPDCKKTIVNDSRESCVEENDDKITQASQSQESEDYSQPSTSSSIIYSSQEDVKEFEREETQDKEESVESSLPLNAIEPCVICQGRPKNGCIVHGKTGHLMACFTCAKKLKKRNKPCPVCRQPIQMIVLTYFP
CSC inhib – cancer stem cell inhibition; cancer stem cell-like cells viability, luminescence; inhibition, % at 7.5 µM; 1.1% of 300,000 active; in the data active = inhibition above about 75%; tested in HMLE shEcad cells
Shn3 3UTR inh – inhibitors of Schnurri-3 3'UTR reporter in osteoblasts; inhibition, % at 12.5 µM; AID 588674; Clone20 osteoblast Shn3 3'UTR firefly luciferase, 24 h; 0.52% of 360,000 active;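 active = mean inhibition of at least 75% with every replicate also reaching 75%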;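 note: 0% = median of neutral control wells and 100% = pilot-screen positive control compound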
Gli-Sufu antag – Gli-Sufu pathway antagonism; Sufu-KO-LIGHT fibroblasts, Gli luciferase reporter luminescence; inhibition, % at 5 µM; 0.74% of 340,000 active;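 active = inhibition above about 55%, limit read from the data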;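 note: 0% = DMSO-treated cells and 100% = wells with medium but no cells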
PAX8 inh HTS – PAX8 transcriptional activity inhibition; RMG-I TPO-luciferase reporter, SteadyGlo, 24 h; inhibition, % at 12.6 µM; 1.2% of 360,000 active;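 active = mean replicate inhibition at least 60% with every replicate also reaching 60%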;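 note: luciferase light reporting Pax8 driven TPO promoter activity; plate controls were median of neutral control wells for no effect and mitoxantrone controls for full effect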
Mdm2-MdmX conf – confirmation of human Mdm2/MdmX interaction inhibitors; shares compounds with Mdm2-MdmX inh; inhibition, % at 8 µM; AID 489028; 55% of 10,000 active; Mdm2-MdmX binding, luminescent assay; in the data active = inhibition above about 40%
Full FLuc ctr – counter-screen for Mdm2/MdmX inhibitors: full-length luciferase. shares compounds with Mdm2-MdmX inh. SaOS-2 full-length luciferase counterscreen, luminescence. inhibition, % at 8 µM. 77% of 6,200 active. AID 504607;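 active = mean inhibition at 8 µM reaching about 37%, which flags the compound as non-specific, limit read from the data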;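 note: p53-null SaOS-2 cells with luciferase driven by a doxycycline-inducible promoter; compound on cells about two nights before reading with doxycycline added after day one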
* marks the source's active call; other numbers are inactive results. Shown are actives, neighbours in structure and some others; about 4% of the full set was active somewhere.

Screening Cc1ccc(S(=O)(=O)N(C)C[C@@H]2OCCCC[C@@H](C)Oc3ccc(NS(=O)(=O)c4c(C)noc4C)cc3C(=O)N([C@@H](C)CO)C[C@H]2C)cc1 returned PAX8 inh HTS 18.6.
`C[C@@H]1CN([C@H](C)CO)C(=O)c2cc(NC(=O)Cc3ccccc3)ccc2O[C@H]1CN(C)C(=O)Nc1ccc(F)cc1` gave PAX8 inh HTS -8.4.
O=Cc1ccccc1Oc1ccccc1 was read as Beta cell apopt -2.0, Mdm2-MdmX inh 14.4, CSC inhib 0.9, Shn3 3UTR inh -5.8 and Gli-Sufu antag -4.0.
For COc1cc(C(=O)OCC(=O)c2cc(C)n(C)c2C)cc(NC(=O)c2ccco2)c1OC the results were Beta cell apopt 17.7, Mdm2-MdmX inh 74.4*, CSC inhib -5.5, Shn3 3UTR inh 15.2, Gli-Sufu antag 14.4, PAX8 inh HTS 6.3 and Mdm2-MdmX conf 5.5.
For CC(C)N(C(=O)[C@H]1C[C@H](CC(=O)NCc2ccco2)C(=O)N2CCc3c([nH]c4ccc(Cl)cc34)[C@]12C)C(C)C the results were Mdm2-MdmX inh 52.1*, Shn3 3UTR inh 16.1, Gli-Sufu antag -0.2, PAX8 inh HTS 19.2 and Mdm2-MdmX conf 19.5.
COCC(=O)N(C)C[C@@H]1Oc2ncc(C3=CCCC3)cc2C(=O)N([C@H](C)CO)C[C@H]1C was read as PAX8 inh HTS -26.2.
O=C1C(Cl)=C(Nc2ccc(O)cc2)C(=O)c2ccccc21 was read as Beta cell apopt 5.8, Mdm2-MdmX inh 100.4*, CSC inhib 124.2*, Shn3 3UTR inh 91.8*, Gli-Sufu antag 7.7, PAX8 inh HTS 48.5, Mdm2-MdmX conf 100.2* and Full FLuc ctr 51.1*.
For COc1cc(/C=N/Nc2nc(-c3ccc(S(=O)(=O)N(C)C)cc3)cs2)ccc1O the results were Beta cell apopt 6.9, Mdm2-MdmX inh 82.4*, CSC inhib 65.7, Gli-Sufu antag 9.0, PAX8 inh HTS -2.7, Mdm2-MdmX conf 56.4* and Full FLuc ctr 81.3*.
For O=C1/C(=C\c2cc(Br)cc(Br)c2O)SC(=S)N1Cc1ccccc1 the results were Beta cell apopt 0.0, Mdm2-MdmX inh 91.3*, CSC inhib 77.5*, Shn3 3UTR inh 13.2, Gli-Sufu antag 0.6, Mdm2-MdmX conf 79.4* and Full FLuc ctr 37.1*.
`Clc1ccc2nc(N3CCNCC3)nc(-c3ccccc3)c2c1` gave Beta cell apopt 1.2, Mdm2-MdmX inh 63.6*, CSC inhib 17.8, Shn3 3UTR inh 2.2, Gli-Sufu antag -5.9, PAX8 inh HTS 2.3 and Mdm2-MdmX conf 21.3.
`Cc1ccc(NC(=O)Cn2nnc(C(=O)NCCc3ccccc3)c2N)c(C)c1` gave Mdm2-MdmX inh 60.9*, CSC inhib -1.1, Shn3 3UTR inh 6.0, Gli-Sufu antag -30.6 and Mdm2-MdmX conf 9.8.
Screening COc1ccc(C2CC(c3ccccc3)=NN2c2ccc(S(N)(=O)=O)cc2)cc1OC (stereo unspecified) returned Mdm2-MdmX inh -9.2, CSC inhib -3.9, Shn3 3UTR inh -9.5, Gli-Sufu antag 18.3 and PAX8 inh HTS 9.9.
`Oc1ccccc1N1CCN(c2ncnc3scc(-c4ccccc4)c23)CC1` gave Beta cell apopt 4.5, Mdm2-MdmX inh 59.2*, CSC inhib 25.8, Shn3 3UTR inh -9.1, Gli-Sufu antag 10.7, PAX8 inh HTS 16.7 and Mdm2-MdmX conf 29.6.
Screening COc1ccc(Cn2nc(-c3ccccc3)c(N3CCCCC3)cc2=O)cc1 returned Beta cell apopt 4.7, Mdm2-MdmX inh 6.1, CSC inhib 61.9, Shn3 3UTR inh 7.3, Gli-Sufu antag 3.2 and PAX8 inh HTS 5.8.
`COc1cccc(-c2ccc3c(c2)[C@@H]2[C@@H](CCN2S(=O)(=O)c2ccccc2OC)[C@@H](CO)N3)c1` gave PAX8 inh HTS -12.8.
N/C(Cc1ccc([N+](=O)[O-])cc1)=N\OC(=O)C(c1ccccc1)c1ccccc1 was read as Beta cell apopt 10.6, Mdm2-MdmX inh 70.2*, CSC inhib -4.0, Shn3 3UTR inh 17.4, Gli-Sufu antag 2.2, Mdm2-MdmX conf 49.6* and Full FLuc ctr 79.3*.
